# A selection: hits, their analogues and other compounds. The true share with any hit is near 21%.
# ELG1 repair inh: inhibitors of ELG1-dependent DNA repair in HEK293T cells; HEK293T ELG1-luciferase reporter, luminescence, 16 h; DNA damage induced by 5-fluorouridine; Potency, µM (highest dose often 46.1 µM), for inactives: top-dose activity change, negative = inhibition, usual class: inhibitors; 330,000 tested, 2.3% active; further: potency means the concentration at half of the fitted maximal effect; nearly all actives have a fitted effect of over 55% in size
#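 Cells (2,000 per well) received 5-fluorouridine plus test compound or DMSO and were incubated 16 hr at 37 °C, 5% CO2. Luciferase activity was read by luminescence 30 min after ONE-Glo addition; signal suppression marked inhibition of damage-induced ELG1 function.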
# DT40 TDP1 no CPT: qHTS for Inhibitors of human tyrosyl-DNA phosphodiesterase 1 (TDP1): qHTS in cells in absence of CPT; DT40 Tdp1-/- hTDP1 cells, no CPT, ATP luminescence, 48 h; Potency, µM (titrated, usually from 46.2 µM), without a hit: at the top dose activity change, negative = growth inhibition, hits mostly inhibitors; 420,000 tested, 15% active; AID 686978, 2013; further: potency means the concentration at half of the fitted maximal effect; nearly all actives have a fitted effect of over 55% in size
#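 Cells were dispensed at 400 per well, compounds added by pin tool, plates incubated ≥48 hr at 37 °C, then CellTiter-Glo added for 30 min at room temperature before luminescence reading. Line: DT40 Tdp1-/- complemented with hTDP1; camptothecin omitted.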
# RORgamma inh: ROR gamma (mouse) transcription inhibition; P51450; Drosophila S2 Gal4-RORgamma UAS-luciferase reporter, 20 h; Potency, µM (doses to about 53.6 µM), without a hit: at the top dose activity change, negative = inhibition, most hits filed as inhibitors; 310,000 tested, 5.4% active; further: potency means the concentration at half of the fitted maximal effect; nearly all actives have a fitted effect of over 60% in size
# Target sequence (P51450 whole entry, looked up, the tested form may be a part): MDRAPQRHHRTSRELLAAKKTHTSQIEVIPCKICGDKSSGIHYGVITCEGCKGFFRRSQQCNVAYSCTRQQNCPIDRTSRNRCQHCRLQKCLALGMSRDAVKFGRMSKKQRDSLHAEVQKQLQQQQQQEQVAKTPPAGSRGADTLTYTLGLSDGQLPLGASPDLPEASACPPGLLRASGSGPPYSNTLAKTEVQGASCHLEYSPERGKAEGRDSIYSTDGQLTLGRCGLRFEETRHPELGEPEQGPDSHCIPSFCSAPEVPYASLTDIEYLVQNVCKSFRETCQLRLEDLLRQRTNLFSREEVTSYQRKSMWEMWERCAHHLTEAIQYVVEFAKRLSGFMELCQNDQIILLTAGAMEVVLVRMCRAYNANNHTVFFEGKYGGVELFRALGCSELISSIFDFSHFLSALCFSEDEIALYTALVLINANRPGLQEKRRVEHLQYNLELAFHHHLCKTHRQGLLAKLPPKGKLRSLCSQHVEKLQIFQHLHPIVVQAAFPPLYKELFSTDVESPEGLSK
#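 Luciferase reporter read in Schneider cells carrying Gal4-RORγ (mouse) and UAS-Photinus luciferase; cells given compound 1 h before 700 uM copper sulfate induction, then incubated 20 h at ambient temperature.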
# IL1B secr inh: inhibitors of inflammasome signaling (IL-1 beta secretion); THP-1 LPS/ATP IL-1B secretion, AlphaLISA, 16 h; stronger effect = lower value; activity change, % at 57.5 µM; 360,000 tested, 4.7% active; AID 743279; in the data active means activity change below about -50%; inconclusive means mostly about -30% to -49%
#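 THP-1 cells pretreated 1 hr with compounds (up to 57.5 uM final), then stimulated with LPS (250 ng/mL final) plus ATP (1.25 mM final); secreted IL-1B measured by AlphaLISA after 16 hr, decreased signal indicating inhibition.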
# VP16 counter: inhibits Gal4-VP16 luciferase reporter, ROR gamma counter-screen. Drosophila S2 Gal4-VP16 UAS-luciferase, luminescence, 20 h. Potency, µM (doses to about 53.6 µM), without a hit: at the top dose activity, negative = inhibition, usual class: inhibitors. 310,000 tested, 3.5% active;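 further: Gal4-VP16 expression switched on by copper sulfate through the metallothionein promoter; potency means the concentration at half of the fitted maximal effect; nearly all actives have a fitted effect of over 50% in size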
# DT40 TDP1 CPT: growth inhibition of DT40 Tdp1-/-;hTDP1 cells with camptothecin (screen for TDP1 inhibitors); 420,000 tested, 12% active; Potency, µM (top dose mostly 46.2 µM), for inactives: at the highest dose activity change, negative = growth inhibition, usual class: inhibitors; chicken DT40 Tdp1-/-;hTDP1 cells + 20 nM CPT, ATP luminescence, 48 h; further: potency means the concentration at half of the fitted maximal effect; nearly all actives have a fitted effect of over 55% in size
#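 Chicken DT40 Tdp1-/- cells stably complemented with human TDP1 were seeded at 400 cells/well in medium containing 20 nM camptothecin, exposed to pin-transferred compounds, and grown at 37 °C for at least 48 hr. Viability was read as ATP luminescence.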
# Starred values were filed as active, the others as inactive; u = inconclusive; x = no result shown; [ ] = dose if it differs, or a comment. Unless noted, the call rests on the fitted dose curve; in most records, active means well fitted curve in the direction sought with a large enough effect; inconclusive means small, poorly fitted or top-dose-only effect, or another doubt; inactive means no such curve, though single readings can be large; an effect the other way counts as inactive or inconclusive. On the % scale 0 is the no-effect control and ±100 the full control effect.
SMILES,ELG1 repair inh,DT40 TDP1 no CPT,RORgamma inh,IL1B secr inh,VP16 counter,DT40 TDP1 CPT
c1ccc(OCCNc2ccn3nc(-c4ccco4)cc3n2)cc1,x,u,x,-16,x,u
O=c1c2cccc3c2c(nn1CN1CCOCC1)-c1ccccc1-3,u,21µM*,-20%,-14,-18%,u
CCOC(=O)CSC1=Nc2ccccc2C2=NC(CC(=O)NCc3ccccc3)C(=O)N12 (stereo not drawn),-3%,11%,-7%,-19,-6%,-28%
CC[C@]12c3[nH]c4ccc(Cl)cc4c3CCN1C(=O)[C@@H](CC(=O)NCCC1=CCCCC1)C[C@@H]2C(=O)N1CCN(C(=O)C2CC2)CC1,u,26µM*,x,-13,x,u
Cc1ccc(NC(=O)C(=O)NCC(c2cccnc2)N2CCc3ccccc32)cc1Cl (stereo not drawn),x,13µM*,x,x,x,18µM*
CC(=O)OCC1C2CC[C@H]3C(OCc4ccc(F)cc4C(F)(F)F)OC[C@]4(C)[C@H]3C2=C(CN4C(=O)OC(C)(C)C)[C@H](C)C1COC(C)=O (stereo partly drawn),x,x,-8%,x,-5%,x
Cc1ccc(NS(=O)(=O)c2ccc(NC(=O)C3CCCO3)cc2)cc1 (stereo not drawn),u,12µM*,u,2,18µM*,u
Cc1ccc(C(=O)Nc2ccc(N3CCN(C)CC3)cc2)c(Cl)c1,u,-8%,-4%,u,2%,-10%
CC(C)(Cc1c[nH]c2ccccc12)NCC(O)COc1ccccc1C#N (stereo not drawn),x,24µM*,-3%,x,-1%,21µM*
C[C@H](CO)N1C[C@H](C)[C@@H](CN(C)S(=O)(=O)c2ccccc2)Oc2c(NC(=O)c3ccncc3)cccc2C1=O,21%,-3%,x,-10,x,-11%
O=C(Nc1ccc2nc(-c3cccnc3)[nH]c2c1)C1CCCCC1,-13%,15µM*,-8%,26,7%,u
COc1ccc(C2=Nn3c(nnc3-c3ccccc3O)SC2)c(OC)c1,x,x,-11%,x,1%,x
Cn1c(=O)c2sccc2n2c(CCCC(=O)Nc3ccc(Cl)cc3)nnc12,x,u,x,x,x,21µM*
Cc1ccc2c(CC(=O)OCc3cc(=O)n4c(n3)sc3ccccc34)coc2c1,10%,-26%,-7%,13,-2%,-4%
COc1ccc(C(=O)Cn2c(Cl)nc3c2c(=O)n(C)c(=O)n3C)cc1,16µM*,21µM*,16%,38,-10%,u
CCC1CCCCN1CCCn1c(=S)[nH]c2ccccc2c1=O (stereo not drawn),7%,-13%,u,23,-15%,-2%
CSc1nc(NCCN(C)C)c2sc3nc(-c4ccco4)c4c(c3c2n1)CCC4,x,12µM*,x,-101*,x,6.5µM*
Cc1ccc(C(=O)COC(=O)c2cc(Cl)nc3ccccc23)cc1C,-3%,-17%,12%,14,-5%,-7%
COc1ccccc1N1CCN(C(=O)c2sc3nc(-c4ccc(F)cc4)cn3c2C)CC1,18µM*,16µM*,33%,u,-11%,23µM*
CSc1ccc(CCNC(=O)c2cc(C)nc3c2c(C)nn3-c2ccccc2)cc1,x,u,x,x,x,-14%
O=S(=O)(Oc1ccc(C(=S)N2CCOCC2)cc1)c1ccc(Cl)cc1,-25%,u,u,u,u,u
Nc1sc2c(c1C(=O)c1ccc(Cl)cc1)CCCC2,x,x,19%,x,0%,x
CN(CC(=O)Nc1cccc(F)c1)CC(=O)Nc1ccccc1[N+](=O)[O-],-21%,12µM*,3%,5,-14%[10 µM],23µM*
CC(=O)c1c(C)oc2ccc(N(C(=O)c3ccncc3)S(=O)(=O)c3ccc(F)cc3C)cc12,x,7.3µM*,x,x,x,10µM*
COc1cc(NCC2COc3c(ccc(OC)c3OC)C2=O)c([N+](=O)[O-])cc1OC (stereo not drawn),x,18µM*,x,-9,x,18µM*
SMILES,ELG1 repair inh,DT40 TDP1 no CPT,RORgamma inh,IL1B secr inh,VP16 counter,DT40 TDP1 CPT
O=C(NCCc1ccc2c(c1)OCCO2)c1ccccn1,u,u,-30%,-10,u,u
CCOc1ccccc1CNC(=O)c1cc2c(=O)n(Cc3ccccc3)ccc2nc1C,x,16µM*,x,x,x,18µM*
ClC(Cl)(Cl)c1nc(N/N=C/c2ccncc2)c2ccccc2n1,12%,u,u,11,-13%,-18%
CCOC(=O)C1=C(C)NC(=S)NC1c1ccc(-c2cccc(Cl)c2C)o1 (stereo not drawn),21µM*,12µM*,4µM*,-14,8.9µM*,16µM*
Cc1ccc(C#N)c(SCc2ccccc2F)n1,u,-2%,8%,-3,9%,6%
CC(C)(O)C(=O)O,x,x,-4%,x,9%,x
Cc1ccc(N2CCN(C(=O)c3cnn(-c4ccc(C)c(C)c4)c3C3CCNCC3)CC2)c(C)c1,x,6.5µM*,x,x,x,6.5µM*
Cc1cccc(OC(C)C(=O)Nc2nc(-c3cccnc3)cs2)c1 (stereo not drawn),x,u,x,20,x,u
CCOC(=O)N(C)c1c(CC)nc2c(OCCC3CCCCC3)cccn12,x,16µM*,x,-77*,x,u
COC(=O)N1CCCCC1c1cc(C(=O)NCc2ccccc2)no1 (stereo not drawn),x,0%,x,22,x,-7%
CN1CCN(c2ncc3nc(-c4cn(C)c5ccccc45)c(=O)n(Cc4cccs4)c3n2)CC1,x,0.37µM*,-11%,x,u,1.6µM*
CCC(=O)N[C@H]1CC[C@@H](CCn2cc(C3CC3)nn2)O[C@@H]1CO,x,11%,x,0,x,0%
CC1(C(=O)Nc2ccccc2Br)CCN1C(=O)Cc1ccc(Cl)cc1Cl (stereo not drawn),x,16µM*,x,-12,x,23µM*
COc1cc(CN2CCCCCC2)cc(Br)c1O,-4%,5%,u,29,-2%,3%
Cc1cccc(Cn2c(=O)n(-c3ccc(Cl)c(Cl)c3)c(=O)c3c(C)c(C)sc32)c1,x,u,x,x,x,-23%
CNc1ncnc2sc(-c3ccccc3)cc12,13%,u,-8%,-77*,4%,16µM*
O=C(NC1CCCCC1)N(c1ccccc1)c1nnc(-c2cccc([N+](=O)[O-])c2)s1,x,12µM*,x,-6,x,26µM*

# Compound activity as filed in PubChem.
